From the supplement of paper PMC6555819

How the values were obtained:
Test in all cases: PBM binding z-score (relative to random genomic background probes); higher = stronger binding; sequences stand for … in GC…GCGATTGACAGCGTAGAATGAAGG
[1] = system: FXR:RXRa (NR concentration 270 nM, RXRa partner concentration 90 nM)
Method in brief: (§1)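 Probes were double-stranded and carried 34-nt variable regions with direct-repeat seeds, single-nucleotide variants, half-site ablations and random human genomic background sequences, printed on custom Agilent 4×180K protein-binding microarrays. Arrays were incubated 1 h with ligand-free nuclear receptor dimers in PBS pH 7.4, 2% milk, 0.02% Triton X-100, 1 mM DTT, 0.2 mg/mL BSA and 0.4 mg/ml salmon testes DNA. Antibodies against each partner (one per run) detected binding, and scanned fluorescence was regression-normalized. Binding z-scores use the random background probes as reference.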

[2] = system: LXRa:RXRa (NR concentration 270 nM, RXRa partner concentration 90 nM)
Method in brief: as §1

[3] = system: LXRa homodimer (NR concentration 270 nM)
Method in brief: as §1

[4] = system: LXRb:RXRa (NR concentration 270 nM, RXRa partner concentration 90 nM)
Method in brief: as §1

[5] = system: LXRb homodimer (NR concentration 270 nM)
Method in brief: as §1

[6] = system: PPARa:RXRa (NR concentration 270 nM, RXRa partner concentration 90 nM)
Method in brief: as §1

[7] = system: PPARg:RXRa (NR concentration 180 nM, RXRa partner concentration 90 nM)
Method in brief: as §1

[8] = system: PPARg:RXRa 270nM:90nM, anti-RXR (NR concentration 270 nM, RXRa partner concentration 90 nM)
Method in brief: as §1

[9] = system: PPARg:RXRa 30nM:10nM, anti-RXR (NR concentration 30 nM, RXRa partner concentration 10 nM)
Method in brief: as §1

[10] = system: PPARg:RXRa 90nM:30nM, anti-RXR (NR concentration 90 nM, RXRa partner concentration 30 nM)
Method in brief: as §1

[11] = system: PPARg:RXRa DBDmut IVT, anti-RXR (DBD mutation: RXRa K156A/R161A, NR concentration 270 nM, RXRa partner concentration 90 nM)
Method in brief: as §1

[12] = system: PPARg:RXRa IVT, anti-PPARg (NR concentration 270 nM, RXRa partner concentration 90 nM)
Method in brief: as §1

[13] = system: PPARg DBDmut:RXRa IVT, anti-PPARg (DBD mutation: PPARg1 K132A/R137A, NR concentration 270 nM, RXRa partner concentration 90 nM)
Method in brief: as §1

[14] = system: PPARg DBDmut IVT, anti-PPARg (DBD mutation: PPARg1 K132A/R137A, NR concentration 270 nM)
Method in brief: as §1

[15] = system: PPARg homodimer (NR concentration 180 nM)
Method in brief: as §1

[16] = system: PXR:RXRa (NR concentration 270 nM, RXRa partner concentration 90 nM)
Method in brief: as §1

[17] = system: PXR homodimer (NR concentration 270 nM)
Method in brief: as §1

[18] = system: RARa:RXR (NR concentration 270 nM, RXRa partner concentration 90 nM)
Method in brief: as §1

[19] = system: RARa homodimer (NR concentration 270 nM)
Method in brief: as §1

[20] = system: RARb:RXRa (NR concentration 270 nM, RXRa partner concentration 90 nM)
Method in brief: as §1

| Sequence | PBM binding z-score [1] | PBM binding z-score [2] | PBM binding z-score [3] | PBM binding z-score [4] | PBM binding z-score [5] | PBM binding z-score [6] | PBM binding z-score [7] | PBM binding z-score [8] | PBM binding z-score [9] | PBM binding z-score [10] | PBM binding z-score [11] | PBM binding z-score [12] | PBM binding z-score [13] | PBM binding z-score [14] | PBM binding z-score [15] | PBM binding z-score [16] | PBM binding z-score [17] | PBM binding z-score [18] | PBM binding z-score [19] | PBM binding z-score [20] |
| --- | --- | --- | --- | --- | --- | --- | --- | --- | --- | --- | --- | --- | --- | --- | --- | --- | --- | --- | --- | --- |
| TCATATAGGTAAAGATGAAAGTCGAACGATATGA | 0.255 | 0.326 | -0.224 | 0.183 | -0.264 | 0.972 | 1.38 | 2.08 | 3.79 | 3.02 | 3.2 | 1.97 | 1.28 | 0.63 | -1.18 | -0.0573 | -0.0684 | 0.268 | 0.0923 | 0.318 |
| CCTAGCAGGCCAGGCTCACTCAAGCATTTCGCTT | -0.543 | -0.545 | -0.346 | -0.706 | -0.617 | -0.794 | -0.439 | -0.638 | -1.13 | -0.853 | 0.917 | -0.38 | -2.2 | -2.12 | -1.28 | -0.919 | -0.688 | -1.09 | -0.856 | -0.239 |
| CATGCAGGGTCAGCTAGGCCAGAGTAGGGACGGC | 4.4 | 2.77 | -0.597 | 2.03 | -0.151 | 4.36 | 2.66 | 3.1 | 0.694 | 1.84 | 0.734 | 1.98 | 0.517 | -0.095 | 0.728 | 2.2 | -0.234 | 3.27 | -0.247 | 4.14 |
| CGTCAAAGTTCAACTAACGTAACGTAAAGCACGC | 6.21 | 5.98 | 3.62 | 4.08 | 2.43 | 4.99 | 4.65 | 5.21 | 2.17 | 4.04 | 0.504 | 1.8 | 1.16 | 1.48 | 3.23 | 4.55 | 3.33 | 3.3 | 1.91 | 5.14 |
| CCTACTGGGCCAAAAAGGTCTTTGATGCCGATAA | -0.753 | -0.556 | -0.512 | -0.343 | -1.15 | 0.669 | 0.196 | 1.01 | -0.425 | 0.203 | 3.45 | 2.65 | -0.719 | -0.578 | -0.284 | -0.31 | -0.67 | -0.184 | -0.777 | 0.422 |
| TCTTGTAGATCAAAGGTTAATAAAGCCGAAGCCT | 1.43 | 1.96 | 0.26 | 2.03 | 0.175 | 4.63 | 7.9 | 7.38 | 7.95 | 8.32 | 2.46 | 3.56 | 0.977 | 1.2 | 1.25 | 1.62 | 0.19 | 2.43 | 1.02 | 1.64 |
| TCTCGGAGGACACGAGAGGTCAGAGCTCGACATC | 2.17 | 3.37 | 2.61 | 2.53 | -0.47 | 2.99 | 0.952 | 1.88 | 1.53 | 1.48 | 1.28 | 1.31 | -0.0103 | -0.495 | 1.51 | 3.78 | 0.385 | 3.56 | -0.143 | 3.84 |
| ATATGTAGGTTATCGGGTCCTTCAGTTTGCGCAT | 0.663 | 0.859 | 0.528 | 0.856 | 0.389 | 3.24 | 5.01 | 4.43 | 1.77 | 3.45 | 6.92 | 6.98 | 2.02 | 2.6 | 1.69 | 0.963 | 0.468 | 0.74 | 0.677 | 0.829 |
| CCAGACAGCTGAGAAGGTAACTCAGCCTCGATTA | -0.225 | -0.563 | -0.25 | -0.499 | -0.831 | -0.574 | -0.129 | -0.555 | -0.623 | -0.881 | -0.628 | -0.629 | -0.497 | -0.867 | 0.219 | -0.733 | 0.0352 | -0.488 | -0.132 | -1.71 |
| CCTACTGGGCCAAAGGTTATTGATTCCAATGCTC | 0.648 | 1.32 | 0.345 | 1.76 | -0.363 | 5.33 | 10.4 | 9.22 | 8.72 | 10.5 | 5.27 | 5.88 | 0.256 | -0.287 | 0.925 | 1.39 | 0.0532 | 2.34 | -0.256 | 1.53 |
| TCGCGTAGGTTAGTCGGGGCATTCAGCCAACATA | 0.0922 | -0.043 | -0.337 | 0.83 | -0.797 | 0.69 | -0.444 | 0.614 | 0.929 | 0.992 | 0.798 | 0.382 | -0.631 | -0.248 | -0.58 | 0.226 | -0.158 | 0.335 | -0.333 | 0.559 |
| TCATATCGGTAAATGCTAGGTGAAAGTCCGATCT | 0.228 | 0.361 | 0.17 | 0.39 | 0.0158 | 0.778 | 0.243 | 2.06 | 3.69 | 2.84 | 1.8 | 1.17 | 0.763 | 0.728 | 0.249 | 0.387 | -0.111 | 0.463 | -0.336 | 0.381 |
| TAGCCTAGGTCATGAGGGCCAGTATAGTGTCGGC | 3.91 | 3.07 | 0.189 | 1.73 | -0.262 | 3.69 | 2.94 | 2.69 | 0.483 | 1.94 | 2.17 | 3.05 | 0.44 | -0.29 | 0.909 | 1.6 | -0.521 | 2.56 | -0.556 | 3.8 |
| TCTAGCACGCCAGAGGGTCACTCAAGAGGTACGG | 1.04 | 1.11 | -0.323 | 0.821 | -0.814 | 2.01 | 0.836 | 1.13 | 1.71 | 1.2 | 0.507 | 0.0659 | -0.875 | -0.824 | 0.566 | 1.56 | -0.773 | 2.37 | -0.679 | 2.04 |
